This note sets out measurements from PubChem BioAssay AID926 (National Center for Advancing Translational Sciences (NCATS), 2007).

The nature of test [1]: qHTS Assay for Agonists of the Thyroid Stimulating Hormone Receptor. As to conditions: HEK293-CNG-TSHR cells, membrane potential dye, cAMP; measured here: parental cells max response. From the text: (§1) NIH Chemical Genomics Center [NCGC]
(§2) NIH Molecular Libraries Screening Centers Network [MLSCN]
(§3) PI Name: Dr. Marvin Gershengorn, NIH
(§4) Thyroid Stimulating Hormone Receptor
(§5) TSH is an alpha/beta heterodimeric glycoprotein hormone secreted from the anterior pituitary gland which belongs to the glycoprotein hormone family. The actions of TSH are mediated by a seven-transmembrane receptor, which upon TSH binding couples preferentially to the G-alpha (s) protein (Gs), resulting in activation of adenylate cyclase and increase in cyclic adenosine 3', 5' monophosphate (cAMP). The TSH receptor (THSR) is mainly expressed in thyroid follicular cells and regulates their growth and function. Recombinant TSH is used to activate TSHR in patients with thyroid cancer receiving thyroid hormone suppression therapy and to screen for residual tumor after surgery, but it is expensive and must be administered intramuscularly. An orally active small molecule TSHR agonist would serve as an invaluable research tool for studying TSHR pharmacology and physiology, and would have multiple advantages in therapeutic settings. However, no selective small molecule agonist of the TSH receptor exists, and no small molecule screen for TSHR agonists has ever been reported.
(§6) This cell based assay utilized a cyclic nucleotide gated ion channel (CNG) as a biosensor for cAMP induction by potential TSHR agonists.
(§7) HEK 293 cells stably expressing the TSHR as well as a modified CNG were purchased from BD biosciences. Stimulation of cAMP production causes the CNG to open and subsequent membrane depolarization to occur. A fluorescent membrane potential dye (BD biosciences) was utilized to detect cAMP stimulation in TSHR cells.
(§8) The cells were maintained in DMEM medium (Invitrogen) containing 10 % FBS (Hyclone), 100 units/ml Penicillin, 100 ug/ml Streptomycin (Invitrogen), and 250 ug/ml Geneticin (Invitrogen) and 1 ug/ml Puromycin (Invitrogen) at 37C in 5% CO2. HEK 293 cells expressing CNG but without TSHR (parental cells) were used in concert to control for compounds signaling through endogenous receptors and targets of HEK 293 cells.
(§9) NCGC Assay Protocol Summary:
(§10) High Throughput Screening. Freshly passaged cells (TSHR or parental) were dispensed into 1536-well assay plates at 4 ul/well in DMEM containing phenol red (Invitrogen), 10% FCS (Hyclone), and 100 units/ml Penicillin, 100 ug/ml Streptomycin (Invitrogen) and incubated at 37 C with 5% CO2 for 20 to 36 hrs before the robotic screening. The screen was initiated by addition of 4 ul/well membrane potential dye containing 100 uM RO 20-1724 (Sigma Aldrich), followed by 60 min incubation at room temperature to allow for dye equilibration across the cell membrane. 23 nl/well compound or control was then added to the assay plates, which were incubated for additional 30 min before reading a Envision fluorescence plate reader (Perkin Elmer) in bottom-read mode for fluorescence intensity (emission at 590 nm).
(§11) Keywords: Thyroid-stimulating hormone TSH, TSHR, TSHR agonist, quantitative high throughput screening, qHTS, HTS, probe identification, CNG, cAMP, cyclic nucleotide gated ion channel PubChem
(qHTS replaces the single test concentration by a dilution series.)

Test [2] deals with Thyrotropin receptor (Homo sapiens) (UniProt P16473). The test is described as above. Conditions: HEK293-CNG-TSHR cells (CNG channel as cAMP sensor), membrane potential dye, cAMP; series mostly up to 57.1 µM.
Sequence of Thyrotropin receptor (Homo sapiens) (P16473 whole entry, looked up): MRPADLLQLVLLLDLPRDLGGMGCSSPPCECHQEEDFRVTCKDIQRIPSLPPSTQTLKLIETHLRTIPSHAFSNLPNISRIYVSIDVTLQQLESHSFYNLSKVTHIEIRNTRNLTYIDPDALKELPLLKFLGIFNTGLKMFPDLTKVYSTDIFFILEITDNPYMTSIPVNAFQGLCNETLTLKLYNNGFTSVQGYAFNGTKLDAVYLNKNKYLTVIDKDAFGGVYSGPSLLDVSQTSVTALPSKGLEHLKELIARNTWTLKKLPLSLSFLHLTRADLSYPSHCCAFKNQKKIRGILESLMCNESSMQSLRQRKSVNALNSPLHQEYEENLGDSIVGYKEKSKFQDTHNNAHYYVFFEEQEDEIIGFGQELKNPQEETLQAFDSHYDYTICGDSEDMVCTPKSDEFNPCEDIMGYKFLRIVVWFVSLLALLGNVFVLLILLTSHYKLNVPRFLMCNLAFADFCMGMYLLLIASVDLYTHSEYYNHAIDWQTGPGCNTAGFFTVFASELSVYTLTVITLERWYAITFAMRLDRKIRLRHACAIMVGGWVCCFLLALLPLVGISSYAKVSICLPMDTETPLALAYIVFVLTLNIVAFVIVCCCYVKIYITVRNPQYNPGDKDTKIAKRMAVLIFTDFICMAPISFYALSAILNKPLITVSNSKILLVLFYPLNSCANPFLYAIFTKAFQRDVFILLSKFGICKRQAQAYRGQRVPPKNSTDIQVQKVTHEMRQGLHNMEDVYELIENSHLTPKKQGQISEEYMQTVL
Text: as §1, §2, §3, §4, §5, §6, §7, §8, §9, §10, §11

“And” between values parts separate entries of the source, which are not always exact repeats. Equal values may be shown once. Hit rate of the full screen: of about 73,000 compounds, about 350 (0.48%) were called active. Not shown: some 17% with an inconclusive outcome. Calls follow the shape of the dose curve; as a rule, active = well fitted activation curve with a large enough effect in the main read-out, with a control signal flat (not every such curve was filed as active); inconclusive = small, poorly fitted or top-dose-only effect, or a change in a side signal; inactive = no such curve, though single readings can be large or run the other way; reference of the percent scale not stated here. The sample as a whole holds a higher share of actives than the screen did. Some compounds were tested as several samples or in several runs, with calls that do not always agree.
Potency is read from the fitted curve at half-maximal effect.

In the case of `Clc1cccc(Cl)c1Cl`, the activation in test [1] came to 22.7%. Moreover, the Potency result in test [2] is “inactive”.
Turning to `CN1[C@H]2CC(OC(=O)[C@@H](CO)c3ccccc3)C[C@H]1[C@H]1O[C@H]12` (some centres undefined), the activation in test [1] was 8.99%. Moreover, in test [2], the Potency entry is “inactive”.
Consider `C=CCN1C(=O)C2(C(C(=O)OCC)=C(N)Oc3c2c(=O)oc2ccccc32)c2ccccc21` (centres undefined), for which, in test [1], the activation is -2.59%. Also, the Potency in test [2] was 1 µM (active).
For `C/C(=C\C=C/[C@@H](C)C(=O)O)[C@H]1CN[C@H](C(=O)O)[C@@H]1CC(=O)O` the same measures were 10.5% and “inactive”.
Regarding `Clc1ccc([C@@H]2C[C@H]3CC[C@@H]2N3)cn1`, the activation in test [1] was 5.78%. In test [2], the Potency entry was “inactive”.
In the case of `CNCC[C@H](Oc1ccc(C(F)(F)F)cc1)c1ccccc1`, the Potency entry in test [2] is “inactive and 126 nM (active)”.
Turning to `C[C@]12CC[C@H](O)C[C@@H]1CC[C@H]1[C@H]2CC[C@]2(C)C(=O)CC[C@@H]12`, the activation in test [1] is -0.6% and 8.47% and 0.887%. The Potency entry in test [2] was “inactive”.
For the molecule `CN=C(NC#N)NCCSCc1nc[nH]c1C`, the activation in test [1] is 6.37% and -0.29%. Moreover, the Potency result in test [2] was “inactive”.
On to `CCOC(=O)CC1=C(C(=O)OCC)C2(C(=O)N1)C(C(=O)OC)=C(N)Oc1ccccc12` (centres undefined), for which the activation in test [1] worked out at 2.69%. Further, in test [2], the Potency result is “inactive”.
Turning to `CCOC(=O)C1=C(C)OC(N)=C(C(=O)OC)C12C(=O)Nc1ccc(Br)cc12` (centres undefined), in test [1], the activation came out at 2.68%. Also, the Potency entry in test [2] is “inactive”.
